The values that follow come from the supplement of paper PMC10338343.

± gives the standard deviation.

This experiment has as its system EfPiwi piRISC loaded with L1MC piRNA (26 nt). Description: pre-steady-state target cleavage rate (min^-1); auxiliary factor: 500 nM Ephydatia muelleri Gtsf1; guide: L1MC piRNA 5'p-UAACUAAAUACUAUGCAAGCUGUAGG; MIWI and MILI are mouse PIWI proteins and EfPiwi is from a freshwater sponge; tags in brackets are library labels; higher = faster piRNA-guided slicing of the target. In outline: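 The pre-steady-state cleavage rate was obtained by Cleave-'n-Seq with a burst-and-steady-state fit. A transcribed, DNA-blocked target RNA library (0.1 nM) was mixed with 1 nM active affinity-purified piRISC carrying one synthetic guide, with or without 500 nM GTSF1 partner protein, in HEPES–potassium acetate buffer at 33 °C for 0–8 or 0–960 min. Uncleaved targets were sequenced and normalised to depth and to weakly complementary targets, with three trials pooled and k3 capped at 0.0001 min^-1.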

As for UCCUCCUACAGCUUGGAUAGUUUUUAGUUA, the “pre-steady-state target cleavage rate” value is 0.0265 ± 0.007. Take UCCUGGAUGUCGAACCAUAGUAUUUCGUUA: the “pre-steady-state target cleavage rate” value is less than 0.0001. Consider UCCUGCUACAGCUUGCUUAGUAUUUUCAAA, for which the “pre-steady-state target cleavage rate” value was determined as 0.00321 ± 0.003. In the case of UCCUGCUACACCAUGCAUAGUAUUUAGUUA it was 0.00582 ± 0.003. Take UCCUGCUACAGCUUGCAUAGUAAUUUCAAA: the “pre-steady-state target cleavage rate” value worked out at 0.00378 ± 0.0027. Turning to UCCUGGUACAGGUUGCAUAGUAUUAAGUUA, the “pre-steady-state target cleavage rate” value turned out to be 0.00485 ± 0.0027. As to UCCUGCUACUCCUUGCAUAGUAUUUACAAA, the “pre-steady-state target cleavage rate” value worked out at 0.00249 ± 0.0023. UCCUGGAAGAGCUUGCAUAGUAAUUAGUUA: the “pre-steady-state target cleavage rate” value turned out to be 0.00806 ± 0.0027. Turning to UCCUGGAUGUCGAAGGAUACUAUUUAGUUA, the “pre-steady-state target cleavage rate” value was less than 0.0001. On to UCCUCCUACAACUUGCAUAGUAUUUAGUUA, for which the “pre-steady-state target cleavage rate” value was found to be 0.0806 ± 0.024. As for UCCUGGAUCAGCUUGCAUUGUAUUAAGUUA, the “pre-steady-state target cleavage rate” value amounted to 0.00314 ± 0.0017. For the sequence “UCCUGGAUGUGCUUGCAUUCAUAAAUCAAA [g13:g20:cont:t1A]”, the “pre-steady-state target cleavage rate” value is less than 0.0001. As to UCCUGGAUGUCGAACCAGAGUAUUUAGUUA, the “pre-steady-state target cleavage rate” value was less than 0.0001.

Take UCCUGGUACAGCUUCCAUAGUAUUUAGAUA: the “pre-steady-state target cleavage rate” value came out at 0.00221 ± 0.0016. Consider UCCUGGAUGUCGAACCAUAGUUUUAGUUA, for which the “pre-steady-state target cleavage rate” value was less than 0.0001.
